Assay [1] can be described thus: resazurin metabolic signal in HepG2 cells – cell-based, resazurin fluorescence, 24 h, PK04 Diversity Set, profiling panel (AID 1172). The note with it: HepG2 viability, higher = more signal. A general note: The colour change of resazurin is a common sign of viable cells or microbes.
Assay [2] can be described thus: budding yeast growth changes without added modifier – OD600, strain BY4716, 24 h, basal condition, primary screen (AID 1173). The note with it: S. cerevisiae BY4716 growth, OD600, 24 h; higher = more signal, called active from +8 up or from −8 down.
Assay [3] in a line: viability profiling in MM1S myeloma cells – cell-based, resazurin fluorescence, basal, 24 h, PK04 Diversity Set, profiling panel (AID 1174). The note with it: higher = more signal, called active from +8 up or from −8 down.
Assay [4] addresses Dihydroorotate dehydrogenase (quinone), mitochondrial (Plasmodium falciparum (isolate 3D7)) (UniProt Q08210). Put plainly: inhibition of P. falciparum DHODH – biochemical, C-terminal His tag, absorbance 600 nm, primary screen (AID 1175).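 Further: recombinant parasite enzyme with a five histidine tag at its C terminus.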 The note with it: PfDHODH enzyme, DCIP absorbance 600 nm; higher = more signal, called active from +8 up or from −8 down.
The nature of assay [5]: inhibition of PAO1 biofilm formation – strain PAO1, LB-PBS medium, absorbance 600 nm, primary screen (AID 1176). The note with it: P. aeruginosa PAO1 growth/biofilm, A600, 12 h; higher = more signal.
A short description of assay [6]: growth modulation of vineyard yeast isolate – strain RM11-1a, OD600, basal, 24 h, primary screen (AID 1177).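 Further: cultures grown under basal conditions with no added stressor.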 The note with it: S. cerevisiae RM11-1a growth, OD600, 24 h; higher = more signal, called active from +8 up or from −8 down.
Assay [7] can be described thus: growth of efflux-deficient E. coli DRC39 – strain DRC39, OD650, 24 h, E. coli filamentation inducers, primary screen (AID 1178).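 Further: growth measured as culture turbidity by optical density at 650 nm.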 The note with it: E. coli DRC39 acrAB, higher = more signal, called active from +8 up or from −8 down.
A short description of assay [8]: growth of efflux-deficient E. coli DRC39 – strain DRC39, OD650, 48 h, E. coli filamentation inducers, primary screen (AID 1179).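 Further: screen aims at cell division blockers that make cells filament.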 The note with it: E. coli DRC39 delta-acrAB growth, higher = more signal, called active from +8 up or from −8 down.
Assay [9] in a line: viability profiling in RPMI8226 myeloma cells – cell-based, resazurin fluorescence, basal, 24 h, PK04 Diversity Set, profiling panel (AID 1180).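 Further: RPMI8826 multiple myeloma cell line at 5000 cells per well.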 The note with it: higher = more signal.
The target in assay [10] is E3 ubiquitin-protein ligase XIAP (Homo sapiens) (UniProt P98170). Put plainly: small molecules binding XIAP protein – biophysical, small-molecule microarray, fluorescence 635 nm, primary screen (AID 1181).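 Further: score merges 667 nm emission and signal to noise over triplicate slides.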 The note with it: higher = more signal.
Assay [11] deals with XIP peptide (Xip251-270) binding. Put plainly: XIP fragment 251-270 binding compounds – biochemical, small-molecule microarray, fluorescence 635/667 nm, 0.1 µg/mL protein, primary screen (AID 1182). The note with it: fluorescent protein binding, 635 nm, higher = more signal, called active from +8 up or from −8 down.
Assay [12] has as its system XIP peptide (Xip251-270). Kind of assay: compounds binding XIP fragment 251-270 – biochemical, small-molecule microarray, fluorescence 635/667 nm, 0.5 µg/mL protein, primary screen (AID 1183). The note with it: fluorescence 635 nm, higher = more signal.
Assay [13] in a line: blood-stage malaria parasite viability loss – strain 3D7, DAPI fluorescence, 100 nL, primary screen (AID 1184).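 Further: parasites grown inside human red blood cells in medium with human serum.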 The note with it: P. falciparum 3D7 growth, 3 d, higher = more signal.
Assay [14] deals with Homeobox protein Hox-A13 (Mus musculus) (UniProt Q62424). Kind of assay: disruptors of Hoxa13 oligonucleotide interaction – biochemical, fluorescence polarization, labeled oligonucleotide, primary screen (AID 1185). The note with it: Hoxa13:DNA binding, 15 min, higher = more signal, called active from +8 up or from −8 down.
A short description of assay [15]: blockers of DNA damage checkpoint Chk1 activation – imaging, HeLa, hydroxyurea, phospho-Chk1 antibody, percent positive cells, primary screen (AID 1186). The note with it: hydroxyurea-induced phospho-Chk1 immunofluorescence imaging, higher = more signal.
Assay [16] is described as follows: blockers of DNA damage checkpoint Chk1 activation – imaging, HeLa, hydroxyurea, phospho-Chk1 nuclear intensity, primary screen (AID 1187). The note with it: hydroxyurea-induced phospho-Chk1 immunofluorescence imaging, higher = more signal.

The source made the active and inactive calls. Unless noted, how the calls were made is not given here.

Dihydroorotate dehydrogenase (quinone), mitochondrial (Plasmodium falciparum (isolate 3D7)), sequence (Q08210 whole entry, looked up): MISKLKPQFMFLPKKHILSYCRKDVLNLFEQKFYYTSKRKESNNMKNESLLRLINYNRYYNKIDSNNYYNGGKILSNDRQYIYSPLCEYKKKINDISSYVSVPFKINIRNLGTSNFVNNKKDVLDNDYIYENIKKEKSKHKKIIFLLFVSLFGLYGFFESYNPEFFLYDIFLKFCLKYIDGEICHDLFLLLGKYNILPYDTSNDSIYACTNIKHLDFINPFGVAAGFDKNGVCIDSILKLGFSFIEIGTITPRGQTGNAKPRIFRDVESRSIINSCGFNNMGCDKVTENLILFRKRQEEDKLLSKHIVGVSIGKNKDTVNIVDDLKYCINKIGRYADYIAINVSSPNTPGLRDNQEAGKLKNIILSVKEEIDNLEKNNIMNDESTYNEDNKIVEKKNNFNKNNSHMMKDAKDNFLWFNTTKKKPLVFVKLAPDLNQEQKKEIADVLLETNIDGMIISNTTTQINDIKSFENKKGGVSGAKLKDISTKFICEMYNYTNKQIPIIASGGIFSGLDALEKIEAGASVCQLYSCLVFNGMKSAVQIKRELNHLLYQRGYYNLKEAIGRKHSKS
E3 ubiquitin-protein ligase XIAP (Homo sapiens), sequence (P98170 whole entry, looked up, the tested form may be a part): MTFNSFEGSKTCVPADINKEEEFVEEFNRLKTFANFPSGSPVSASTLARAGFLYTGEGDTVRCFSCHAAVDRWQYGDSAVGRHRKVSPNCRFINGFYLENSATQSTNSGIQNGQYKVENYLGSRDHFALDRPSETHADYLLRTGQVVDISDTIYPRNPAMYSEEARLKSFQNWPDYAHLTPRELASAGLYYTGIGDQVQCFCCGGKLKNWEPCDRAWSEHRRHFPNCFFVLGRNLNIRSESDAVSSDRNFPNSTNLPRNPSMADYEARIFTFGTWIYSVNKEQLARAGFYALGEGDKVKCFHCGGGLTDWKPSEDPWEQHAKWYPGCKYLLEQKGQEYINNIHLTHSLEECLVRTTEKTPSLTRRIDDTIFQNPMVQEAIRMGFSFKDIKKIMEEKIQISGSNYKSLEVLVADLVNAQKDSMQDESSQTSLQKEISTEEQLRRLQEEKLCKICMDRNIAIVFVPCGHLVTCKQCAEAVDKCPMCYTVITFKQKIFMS
Homeobox protein Hox-A13 (Mus musculus), sequence (Q62424 whole entry, looked up): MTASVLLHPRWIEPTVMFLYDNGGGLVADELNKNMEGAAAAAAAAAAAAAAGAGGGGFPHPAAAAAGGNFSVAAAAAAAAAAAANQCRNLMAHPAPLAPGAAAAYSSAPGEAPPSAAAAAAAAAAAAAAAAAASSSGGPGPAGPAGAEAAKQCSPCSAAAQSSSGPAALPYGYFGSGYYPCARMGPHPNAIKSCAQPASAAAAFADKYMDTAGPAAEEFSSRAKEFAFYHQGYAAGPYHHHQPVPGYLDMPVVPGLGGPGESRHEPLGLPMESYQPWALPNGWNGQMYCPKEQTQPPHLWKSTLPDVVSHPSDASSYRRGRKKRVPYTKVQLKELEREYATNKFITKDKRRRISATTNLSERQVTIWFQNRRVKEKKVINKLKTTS

`COc1ccc([Si](C)(C)[C@@H]2[C@@H](CC(=O)N(CCO)Cc3ccccc3)O[C@]3(C(=O)N(Cc4ccc(I)cc4)c4ccccc43)[C@H]2C)cc1`: the z-score in assay [1] is -1.42; in assay [2], -0.498 (inactive); in [3] it was -2.27 (inactive); in assay [5] it was 1.1 (inactive); in assay [6], 2.45 (inactive); in assay [7], -0.318 (inactive). Further, the z-score was -0.699 (inactive) in assay [8]; -2.52 in assay [9]; -2.2 in assay [13]; -2.17 (inactive) in assay [14]; -0.168 (inactive) in [15]; -0.299 (inactive) in assay [16]. Moreover, the composite z-score in assay [4] was 1.07 (inactive); in assay [10], -0.0658; in assay [11], 1.59 (inactive); in [12] it was 0.256.

As for `COCCOC(=O)N1C(=O)[C@@]2(c3cc(C#CCCO)ccc31)[C@H](c1ccc(OCCO)cc1)N1[C@H](c3ccccc3)[C@H](c3ccccc3)OC(=O)[C@H]1[C@@H]2C(=O)N1CCCCCCC1`, the z-score in assay [1] is -0.21; in [2] it was 0.532 (inactive); in assay [3], -0.292 (inactive); in assay [5] it was 1.68 (inactive); in assay [6] it was 1.13 (inactive); in assay [7], -0.442 (inactive). Moreover, the z-score in assay [8] is -0.457 (inactive); in assay [9], -0.621; in assay [13], -2.1; in assay [14], -4.34 (inactive); in assay [15], 0.197 (inactive); in assay [16], 0.476 (inactive). For the same molecule, the composite z-score was -0.0613 (inactive) in [4], 0.152 in [10], 0.788 (inactive) in assay [11] and 0.614 in [12].

As to `C[N+](C)(C)CCCC[C@@H]1NC(=O)[C@H]2C[C@@H](C(=O)NCCCCCNC(=O)CS)[C@@H](c3cccc(OCCO)c3)N2C1=O`, the z-score in [1] was -0.226; in [2], -0.307 (inactive); in assay [3], 0.703 (inactive); in assay [5], 0.298 (inactive); in assay [6], -1.13 (inactive); in [7], -0.133 (inactive). Besides, the z-score in [8] was -0.779 (inactive); in assay [9], 0.401; in [13], -0.222; in assay [14], -2.8 (inactive); in [15] it was 0.0911 (inactive); in assay [16] it was 0.164 (inactive). Besides, the composite z-score is -0.867 (inactive) in assay [4], -0.102 in assay [10], 0.649 (inactive) in assay [11] and -0.203 in [12].

As to `COc1ccc(CCNC(=O)[C@@H]2c3ccccc3C(=O)N(Cc3ccccc3OC)[C@H]2c2ccc(CO)cc2)cc1`, the z-score in assay [1] is 0.851; in [2], 0.528 (inactive); in assay [3] it was -0.0684 (inactive); in assay [5] it was 0.264 (inactive); in [6] it was -0.341 (inactive); in assay [7] it was 0.483 (inactive). Besides, the z-score is 0.258 (inactive) in assay [8]; -0.205 in assay [9]; -0.996 in assay [13]; -4.7 (inactive) in assay [14]; -0.0274 (inactive) in assay [15]; -0.213 (inactive) in assay [16]. Also, the composite z-score in assay [4] was 1.14 (inactive); in assay [10] it was -0.309; in assay [11] it was 0.675 (inactive); in assay [12], 0.393.

With `CCN(CC)c1ccc(N2CC=CC34O[C@@H]5C=CCCOC(=O)C5[C@H]3C(=O)N(C(C)CO)[C@@H]4C2=O)cc1` (stereo partly drawn), the z-score in [1] was 0.452; in assay [2], -0.315 (inactive); in [3] it was 0.172 (inactive); in assay [5], 0.398 (inactive); in assay [6] it was 0.126 (inactive); in assay [7] it was -0.491 (inactive). The z-score was -0.693 (inactive) in [8]; 0.399 in assay [9]; 0.479 in [13]; -6.31 (inactive) in assay [14]; 1.74 (inactive) in [15]; 0.865 (inactive) in [16]. Further, the composite z-score in assay [4] was -0.0558 (inactive); in [10], 0.741; in assay [11], 0.587 (inactive); in assay [12] it was 0.77.

For `C=CCN1C(=O)[C@]2(O[C@H](CCn3cc([C@H](O)c4ccccc4)nn3)[C@@H]([Si](C)(C)c3ccc(OC)cc3)[C@@H]2C)c2cc(NC(=O)c3ccc(OC)cc3)ccc21`, the z-score is -1.66 in [1]; -0.971 (inactive) in assay [2]; -3.65 (inactive) in [3]; 1.59 (inactive) in assay [5]; 1.11 (inactive) in assay [6]; 0.517 (inactive) in [7]. Also, the z-score was 0.418 (inactive) in assay [8]; -3.68 in assay [9]; -2.77 in [13]; -4.56 (inactive) in [14]; -0.552 (inactive) in assay [15]; 0.0018 (inactive) in assay [16]. The composite z-score in [4] is 0.717 (inactive); in [10] it was -0.02; in assay [11] it was 0.586 (inactive); in assay [12], 0.309.

For `N#Cc1ccc(-c2cccc(=O)o2)cc1`, the z-score in [1] was -0.518; in [2], -0.923 (inactive); in assay [3] it was 0.141 (inactive); in assay [5], 0.0767 (inactive); in assay [6], 0.719 (inactive); in assay [7] it was -1.1 (inactive). The z-score was -0.0301 (inactive) in assay [8]; -0.389 in assay [9]; 0.944 in assay [13]; 0.108 (inactive) in [14]; 0.419 (inactive) in assay [15]; 0.674 (inactive) in assay [16]. For the same molecule, the composite z-score in [4] was -0.578 (inactive); in [10] it was -0.0085; in assay [11], 0.37 (inactive); in [12] it was -0.0086.

Consider `C=C(/C(=C/C[C@@H](OC(C)=O)c1cccc(OCCO)c1)c1cnc2ccccc2c1)C(C)C`, for which the z-score is -0.682 in assay [1]; -0.517 (inactive) in assay [2]; -0.421 (inactive) in assay [3]; -0.104 (inactive) in [5]; 0.183 (inactive) in [6]; 0.12 (inactive) in assay [7]. Also, the z-score was -0.406 (inactive) in assay [8]; 0.213 in assay [9]; -2.95 in assay [13]; -5.04 (inactive) in assay [14]; 0.0066 (inactive) in [15]; 0.0865 (inactive) in assay [16]. Moreover, the composite z-score in assay [4] was -3.98 (inactive); in [10], -0.157; in assay [11], -0.136 (inactive); in assay [12], 0.725.

For the origin of these results see PubChem BioAssay.
